The values that follow come from PubChem BioAssay (Tox21).

Inconclusive results are not listed. More than one record can exist for a structure, and the calls need not agree. The source made the active and inactive calls. Unless noted, the call rests on the fitted dose curve.

Experiment [1] can be described thus: Nuclear factor erythroid 2-related factor 2/antioxidant responsive element (Nrf2/ARE) small molecule agonists: qHTS cell viability counter screen in human keratinocytes (AID 1919968; active means well fitted curve in the direction sought with a large enough effect in the repeat runs; an effect the other way counts as inactive or inconclusive; further: nearly all actives have a fitted effect of over 55% in size; further: potency means the concentration at half of the fitted maximal effect). In outline:
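Measured as CellTiter-Fluor fluorescence, this readout tracks cytotoxicity in the same wells as the ARE-luciferase screen. HaCaT reporter cells (1,500/well) received compounds after a 5 h pre-incubation and were exposed for 23 h.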
On the technique in general: qHTS replaces the single test concentration by a dilution series.

Experiment [2] in a line: Nuclear factor erythroid 2-related factor 2/antioxidant responsive element (Nrf2/ARE) small molecule agonists: luciferase reporter gene qHTS assay in human keratinocytes (AID 1919969; further: nearly all actives have a fitted effect of over 35% in size). (In a reporter assay the amount or activity of a reporter protein is the signal.)
Experiment [3] has as its target KiSS-1 receptor (Homo sapiens) (UniProt Q969F8). Put plainly: Human kisspeptin (KISS1R) small molecule agonists, calcium flux assay in KISS1R-HEK293 cells (AID 1920064; active means well fitted curve in the direction sought with a large enough effect in the repeat runs; an effect the other way counts as inactive or inconclusive). The gist of the method:
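Measures KISS1R agonism through calcium-sensitive dye fluorescence in stably transfected HEK293 cells, read for 3 min after pin-tool compound delivery; 15-point titrations in triplicate.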

The nature of experiment [4]: G protein-coupled receptor (GPCR) small molecule agonists, calcium flux assay: HEK293 wild type cell line counter screen (AID 1920065). In outline:
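Readout: fluorescence at 480 nm excitation/540 nm emission, sampled at 1 s intervals for 3 min. Cells had been cultured 18 h, then dye-loaded 1 h at 37 C before compound or ATP addition.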

Experiment [5] can be described thus: p53 small molecule agonists, cell-based qHTS assay with human liver microsomes (AID 1963577).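 Further: p53 response element beta-lactamase reporter cells with liver microsomes plus NADPH.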 In outline: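 Steps: plate p53RE-bla cells, incubate 5 h at 37 C; add compound in DMSO; add microsomes (0.5 mg/mL final) and NADPH (0.5 mg/mL final); incubate 16 h at 37 C; add LiveBLAzer, 2 h RT; read fluorescence.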
A short description of experiment [6]: p53 small molecule agonists, cell-based qHTS assay with rat liver microsomes (AID 1963578). The gist of the method:
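Metabolic activation is supplied by rat liver microsomes with NADPH (each 0.5 mg/mL final). p53RE-bla cells incubate with compound 16 h at 37 C; reporter activity is measured by LiveBLAzer fluorescence.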

A short description of experiment [7]: p53 small molecule agonists, cell-based qHTS assay with human liver microsomes: qHTS cell viability counter screen (AID 1963579). Further: nearly all actives have a fitted effect of over 45% in size. Further: potency means the concentration at half of the fitted maximal effect. The gist of the method: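 After the 460/530 nm beta-lactamase read, CellTiter-Glo was added to the same wells and luminescence measured after 30 min at room temperature, giving viability of p53RE-bla cells treated 16 h with compounds plus microsomes and NADPH.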

Experiment [8] can be described thus: p53 small molecule agonists, cell-based qHTS assay: qHTS cell viability counter screen (AID 1963581). Further: nearly all actives have a fitted effect of over 45% in size. Further: potency means the concentration at half of the fitted maximal effect. The gist of the method: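 In the same plates used for the p53 bla reporter, HCT-116 cells given compounds for 16 h at 37 C received CellTiter-Glo; luminescence was recorded 30 min later at room temperature.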
The nature of experiment [9]: p53 small molecule agonists, cell-based qHTS assay (AID 1963582; active means well fitted activation curve with a large enough effect in the signal ratio in the repeat runs, not every such curve was filed as active; the % refers to the signal ratio). The gist of the method: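 Compounds are pin-transferred in DMSO onto p53RE-bla cells and incubated 16 h at 37 C. The B/G FRET beta-lactamase substrate is then applied for 2 h at RT and fluorescence recorded.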
The target in experiment [10] is 5-hydroxytryptamine receptor 2A (Homo sapiens) (UniProt P28223). Kind of experiment: 5-hydroxytryptamine receptor 2A (HTR2A) small molecule antagonists, cell-based qHTS assay (AID 1963586). Further: nearly all actives have a fitted effect of over 45% in size. Further: potency means the concentration at half of the fitted maximal effect. In outline:
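Antagonist-mode intracellular calcium assay: DOI (4 nM) added after 5 min compound pre-incubation at room temperature to dye-loaded HTR2A-CHO cells. Fluorescence followed for 3 min, sampled every second.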

Experiment [11] has the same target. Kind of experiment: 5-hydroxytryptamine receptor 2A (HTR2A) small molecule agonists, cell-based qHTS assay (AID 1963587). Further: nearly all actives have a fitted effect of over 30% in size. Further: potency means the concentration at half of the fitted maximal effect. The gist of the method: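 Kinetic calcium-flux fluorescence (2 min, 1 sec intervals) after compound addition in agonist mode. HTR2A-CHO cells were cultured 18 h, then dye-loaded 1 h at 37 C.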
The target of experiment [12] is Muscarinic acetylcholine receptor M1 (Homo sapiens) (UniProt P11229). Put plainly: Cholinergic receptor muscarinic 1 (CHRM1) small molecule antagonists, cell-based qHTS assay (AID 1963588). Further: nearly all actives have a fitted effect of over 40% in size. The gist of the method:
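CHRM1-CHO calcium-flux assay, antagonist mode. Cells were seeded 18 h, dye-loaded 1 h at 37 C and given compound for 5 min at RT, then acetylcholine was added at 50nM. FDSS fluorescence was read 3 min; 15 concentrations, three runs.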

For experiment [13] the target is unchanged. Kind of experiment: Cholinergic receptor muscarinic 1 (CHRM1) small molecule agonists, cell-based qHTS assay (AID 1963589). Further: nearly all actives have a fitted effect of over 35% in size. Further: potency means the concentration at half of the fitted maximal effect. The gist of the method:
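Each compound was tested at 15 concentrations across three independent runs on dye-loaded CHO cells stably expressing human CHRM1, reading intracellular calcium fluorescence kinetically at 1 sec intervals.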

The nature of experiment [14]: cAMP Responsive Elements (CRE) small molecule agonists, cell-based qHTS assay (AID 1963590). The gist of the method: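 Cell line: CRE-bla HEK 293T; medium DMEM/10% dialyzed FBS/0.1 mM NEAA/1 mM pyruvate/25 mM HEPES; 3 h compound exposure; beta-lactamase FRET readout after 2 h substrate loading at RT.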
The nature of experiment [15]: cAMP Responsive Elements (CRE) small molecule antagonists, cell-based qHTS assay (AID 1963591; active means well fitted inhibition curve with a large enough effect in the signal ratio in the repeat runs, not every such curve was filed as active; the % refers to the signal ratio). In outline: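 Inhibition of NKH477-driven (0.25 uM final) CRE-beta-lactamase signal in HEK293T cells, 3 h compound exposure at 37 °C, detected by FRET substrate fluorescence.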
Experiment [16] addresses Beta-2 adrenergic receptor (Homo sapiens) (UniProt P07550). Kind of experiment: Adrenergic beta2 receptor (ADRB2) small molecule antagonists, cell-based qHTS assay (AID 1963592). Further: series mostly up to about 92 µM; nearly all actives have a fitted effect of over 50% in size. The gist of the method:
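Cells (CHO, stable ADRB2 overexpression) incubated 18-20hr at 37C; compounds added from DMSO; agonist mix (1nM isoproterenol, 100uM IBMX, 25uM Ro-20-1724) added; 0.5hr RT; d2-cAMP and anti-cAMP-cryptate added; 1hr RT; 665/615 nm read.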

For experiment [17] the target is unchanged. Put plainly: Adrenergic beta2 receptor (ADRB2) small molecule agonists, cell-based qHTS assay (AID 1963593).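 Further: CHO cells stably overexpressing human ADRB2.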 In outline:
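CHO cells stably over-expressing ADRB2 were plated overnight at 37C, then dosed with compounds plus a stimulation mix containing 100uM IBMX and 25uM Ro-20-1724 for 0.5hr at room temperature. cAMP was measured by HTRF competition, 1hr.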

For experiment [18], the target named is D(2) dopamine receptor (Homo sapiens) (UniProt P14416). Kind of experiment: Dopamine D2 receptor (DRD2) small molecule agonists, cell-based qHTS assay (AID 1963594). Further: nearly all actives have a fitted effect of over 35% in size. In outline:
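cAMP accumulation in DRD2-HEK293 cells measured by HTRF after 1 h detection; compounds added 10 min before NKH477 (200nM […]) forskolin-analogue stimulation, 30 min at room temperature, with Ro20-1724 present at 0.1 mM final.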

Experiment [19] has the same target. Kind of experiment: Dopamine D2 receptor (DRD2) small molecule antagonists, cell-based qHTS assay (AID 1963595; active means well fitted inhibition curve with a large enough effect in the signal ratio in the repeat runs, with a control signal flat; the % refers to the signal ratio). In outline:
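HTRF cAMP read-out at 665 and 620 nm emission (340 nm excitation). Antagonist mode: compounds were tested against 12 nM quinpirole in DRD2-HEK293 cells, with 200 nM NKH477 raising cAMP and 0.1 mM Ro20-1724 blocking its breakdown.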

Experiment [20] is described as follows: p53 small molecule agonists, cell-based qHTS assay with rat liver microsomes: qHTS cell viability counter screen (AID 1963580). Further: nearly all actives have a fitted effect of over 45% in size. Further: potency means the concentration at half of the fitted maximal effect. The gist of the method: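 Intracellular ATP, by CellTiter-Glo luminescence, defines viability. HCT-116 p53RE-bla cells, 4,000 per well, were compound-treated in the presence of rat liver microsomes and NADPH for 16 h at 37 C.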

5-hydroxytryptamine receptor 2A (Homo sapiens), sequence (P28223 whole entry, looked up): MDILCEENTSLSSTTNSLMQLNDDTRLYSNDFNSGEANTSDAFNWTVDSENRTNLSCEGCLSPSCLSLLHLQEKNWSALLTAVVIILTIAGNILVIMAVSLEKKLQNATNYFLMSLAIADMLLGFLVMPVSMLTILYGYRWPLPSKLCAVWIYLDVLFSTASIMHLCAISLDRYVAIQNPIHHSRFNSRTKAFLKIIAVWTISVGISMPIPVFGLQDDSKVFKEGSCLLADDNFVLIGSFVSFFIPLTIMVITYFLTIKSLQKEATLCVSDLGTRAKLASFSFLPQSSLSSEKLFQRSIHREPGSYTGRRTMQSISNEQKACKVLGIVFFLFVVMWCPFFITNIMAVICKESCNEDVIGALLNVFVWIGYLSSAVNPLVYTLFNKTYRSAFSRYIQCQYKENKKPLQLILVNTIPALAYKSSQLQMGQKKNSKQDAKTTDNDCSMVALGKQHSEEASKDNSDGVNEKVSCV
KiSS-1 receptor (Homo sapiens), sequence (Q969F8 whole entry, looked up): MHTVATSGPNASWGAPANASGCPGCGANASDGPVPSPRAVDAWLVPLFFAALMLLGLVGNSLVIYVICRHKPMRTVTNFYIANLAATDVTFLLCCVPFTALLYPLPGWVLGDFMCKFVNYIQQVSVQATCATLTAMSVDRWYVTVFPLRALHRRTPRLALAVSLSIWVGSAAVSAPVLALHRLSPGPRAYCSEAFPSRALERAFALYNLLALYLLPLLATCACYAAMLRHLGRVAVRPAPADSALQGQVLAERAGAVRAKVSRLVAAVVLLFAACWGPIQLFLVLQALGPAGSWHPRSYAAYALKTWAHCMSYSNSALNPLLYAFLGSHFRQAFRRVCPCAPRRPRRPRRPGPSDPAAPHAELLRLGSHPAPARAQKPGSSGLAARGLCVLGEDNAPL
Beta-2 adrenergic receptor (Homo sapiens), sequence (P07550 whole entry, looked up): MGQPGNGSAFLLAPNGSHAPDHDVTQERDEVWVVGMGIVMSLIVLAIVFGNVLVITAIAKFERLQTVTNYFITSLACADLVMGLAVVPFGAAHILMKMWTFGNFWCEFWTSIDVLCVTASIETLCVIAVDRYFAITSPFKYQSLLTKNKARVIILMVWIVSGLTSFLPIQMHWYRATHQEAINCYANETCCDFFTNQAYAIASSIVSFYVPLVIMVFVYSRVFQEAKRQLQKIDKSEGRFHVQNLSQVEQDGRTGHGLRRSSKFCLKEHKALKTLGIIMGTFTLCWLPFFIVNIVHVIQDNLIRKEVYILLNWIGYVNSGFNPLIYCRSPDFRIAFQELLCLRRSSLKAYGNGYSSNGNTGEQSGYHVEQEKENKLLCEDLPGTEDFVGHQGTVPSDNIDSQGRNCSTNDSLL
Muscarinic acetylcholine receptor M1 (Homo sapiens), sequence (P11229 whole entry, looked up): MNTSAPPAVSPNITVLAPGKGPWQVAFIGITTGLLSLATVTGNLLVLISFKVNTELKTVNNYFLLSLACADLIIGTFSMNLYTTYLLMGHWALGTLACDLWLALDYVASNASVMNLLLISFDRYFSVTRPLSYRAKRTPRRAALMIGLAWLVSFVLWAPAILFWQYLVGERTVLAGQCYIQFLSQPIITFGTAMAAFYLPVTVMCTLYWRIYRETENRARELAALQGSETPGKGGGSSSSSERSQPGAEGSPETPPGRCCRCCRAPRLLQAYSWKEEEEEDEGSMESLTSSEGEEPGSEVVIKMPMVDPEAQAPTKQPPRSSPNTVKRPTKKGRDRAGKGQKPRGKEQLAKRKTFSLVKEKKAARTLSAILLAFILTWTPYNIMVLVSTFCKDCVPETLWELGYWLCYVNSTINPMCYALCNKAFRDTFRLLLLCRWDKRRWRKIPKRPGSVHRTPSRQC
D(2) dopamine receptor (Homo sapiens), sequence (P14416 whole entry, looked up): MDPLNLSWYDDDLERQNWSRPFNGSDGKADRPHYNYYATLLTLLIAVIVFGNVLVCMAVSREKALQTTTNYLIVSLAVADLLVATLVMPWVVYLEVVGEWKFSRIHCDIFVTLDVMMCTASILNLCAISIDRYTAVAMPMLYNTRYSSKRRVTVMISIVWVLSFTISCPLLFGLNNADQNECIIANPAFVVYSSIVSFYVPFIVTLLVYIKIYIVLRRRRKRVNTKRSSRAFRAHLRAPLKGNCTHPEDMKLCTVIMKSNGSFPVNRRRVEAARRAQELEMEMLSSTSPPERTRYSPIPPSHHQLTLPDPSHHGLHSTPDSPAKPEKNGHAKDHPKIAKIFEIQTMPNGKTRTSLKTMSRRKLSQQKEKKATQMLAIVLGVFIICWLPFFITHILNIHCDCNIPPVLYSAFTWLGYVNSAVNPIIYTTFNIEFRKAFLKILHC

As to `O=c1c2ccccc2c(=O)c2c1cc(Cl)c1[nH]c3c([nH]c12)c(Cl)cc1c(=O)c2ccccc2c(=O)c13`, the Potency result in experiment [1], in experiment [2], in experiment [3], in experiment [4], in experiment [5] and in experiment [6] was “inactive” each time. Moreover, the Potency result in [7], in experiment [8], in [9], in experiment [10], in experiment [11] and in [12] was “inactive” each time. Besides, the Potency entry in experiment [13], in [14], in [15], in experiment [16], in experiment [17] and in [18] was “inactive” throughout. In addition, in experiment [19], the Potency result is “inactive”.

Take `CCCCC(C#N)(Cn1cncn1)c1ccc(Cl)cc1` (configuration not stated): the Potency result in [1], in experiment [2], in experiment [3], in [4], in experiment [5] and in experiment [6] was “inactive” throughout. Further, the Potency result in [7], in experiment [20], in [8], in [9], in [10] and in experiment [11] was “inactive” each time. For the same molecule, the Potency entry in [12], in [13], in experiment [15], in experiment [16], in experiment [17] and in experiment [18] was “inactive” in each case. Also, in experiment [19], the Potency entry was “inactive”.

For the molecule `Nn1cnnc1`, the Potency result in experiment [1], in experiment [2], in experiment [3], in [4], in experiment [5] and in [6] was “inactive” in each case. The Potency result in experiment [7], in [20], in experiment [8], in experiment [9], in experiment [10] and in experiment [11] was “inactive” each time. Besides, the Potency entry in experiment [13], in experiment [14], in [15], in experiment [16], in experiment [18] and in experiment [19] was “inactive” throughout.

As for `O=C(O)C(Cl)(Cl)Br`, the Potency result in [1], in [2], in experiment [3], in [4], in [5] and in experiment [6] was “inactive” each time. Further, the Potency result in experiment [7], in experiment [20], in [8], in [9], in [10] and in [11] was “inactive” in each case. The Potency result in [12], in experiment [13], in experiment [14], in experiment [15], in [16] and in experiment [17] was “inactive” each time.

Regarding `CC(C)(C)CC(C)(C)c1ccc(O)cc1`, the Potency in experiment [1] was 27.3 µM (active); in experiment [7], 16.2 µM (active) and inactive; in experiment [20] it was 37.4 µM (active) and inactive; in experiment [8] it was 43.2 µM (active); in [10], 18.8 µM (active) and inactive; in [11], 34.7 µM (active). Besides, the Potency in [13] was 49 µM (active) and inactive. In addition, the Potency result in [2], in experiment [3], in [4], in experiment [5], in [6] and in experiment [16] was “inactive” each time. In experiment [18], the Potency result was “inactive”.

For the molecule `CC(C)c1ccc(CO)cc1`, the Potency entry in experiment [1], in experiment [2], in [5], in experiment [6], in [7] and in experiment [20] was “inactive” throughout. Also, the Potency entry in experiment [8], in experiment [10], in experiment [11], in [12], in [13] and in experiment [14] was “inactive” throughout. Besides, the Potency entry in experiment [16] and in experiment [18] was “inactive” throughout.

As for `Cc1cc(Cl)ccc1OCCCC(=O)O`, the Potency result in experiment [1], in [2], in [3], in experiment [4], in [5] and in [6] was “inactive” each time. Besides, the Potency entry in [7], in experiment [20], in experiment [8], in experiment [10], in experiment [11] and in experiment [12] was “inactive” throughout. In addition, the Potency result in experiment [13], in experiment [16], in experiment [17], in experiment [18] and in [19] was “inactive” in each case.

As for `C=CC(N)=O`, the Potency result in experiment [1], in [2], in [3], in [4], in [5] and in experiment [6] was “inactive” in each case. Further, the Potency entry in experiment [7], in [20], in [8], in [14], in experiment [15] and in experiment [16] was “inactive” each time. Besides, the Potency result in experiment [19] is “inactive”.
